# Source: publication PMC5540273 (PLoS ONE, 2017)
# Test system: SLK
# Conditions: concentration: 1 μM,replicates: in singlicate; n = 1
# 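Further: KINOMEscan kinase panel screen.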
row,Compound,%Inh [%]
1,NC(=O)Nc1sc(-c2ccc(F)cc2)cc1C(N)=O [GW789449],25
2,NC(=O)c1ccc(-c2cc3ncnc(SCC(=O)O)c3s2)cc1,10
3,Cc1n[nH]c2cc(Nc3ccnc(Nc4cccc(CN5CCOCC5)c4)n3)ccc12 [GW682569],0
4,O=c1[nH]cc(-c2ccc(O)cc2)c2sc(-c3ccncc3)cc12 [GSK1033723],1
5,COC(=O)Nc1nc2cc(Oc3ccc(NC(=O)Nc4cc(C(F)(F)F)ccc4Cl)cc3)ccc2[nH]1.Cl [GW697465],63
6,O=C1NCCc2[nH]c(-c3ccncc3)cc21,22
7,Cl.Cl.NC[C@H](CC1CCCCC1)NC(=O)c1ccc(-c2ccnc3[nH]ccc23)s1 [GSK1581428],75
8,CC(=O)Nc1nc2cnc(Nc3cc(NC(=O)c4cccc(CC(C)(C)C#N)c4)ccc3C)nc2s1,1
9,O=C(Nc1ccc(Oc2ccc3nc(NC(=O)C4CC4)cn3n2)c(F)c1)c1cccn(-c2ccccc2)c1=O,0
10,CC(=O)Nc1ccc(-c2cc3ncnc(SCC(=O)O)c3s2)cc1,18
11,COC(=O)c1cccc(NC(=O)NC2CCN(c3ccnc(NCc4ccc(F)cc4)n3)CC2)c1 [GSK1379860],2
12,COc1ccc(Nc2nccc(N3CCC(NC(=O)c4cccc(C#N)c4)C3)n2)cc1 (stereo not shown) [GSK1379730],30
13,Cn1ccc2ncnc(Oc3ccc(NC(=O)Nc4cncc(C(F)(F)F)c4)c(Cl)c3)c21,20
14,Cn1ccc2ncnc(Oc3ccc(NC(=O)Nc4cnn(C(C)(C)C)c4)c(Cl)c3)c21,79
15,COc1cccc(C2=C(Nc3cccc(Cl)c3)C(=O)NC2=O)c1 [SB-341556],92.2
16,Cn1ccc2ncnc(Oc3ccc(NC(=O)Nc4cccc(C(F)(F)F)c4)c(F)c3)c21,54
17,CC(C(=O)NC1CCN(c2ccnc(Nc3ccc(F)cc3)n2)C1)c1ccc(Cl)cc1 (stereo not shown) [GSK1379713],17
18,O=C(NCC1CC1)c1ccc(-c2cc(C(=O)NC3CC3)ccc2F)cc1 [GW810445],0
19,Cc1cccc2c(-c3ccncc3)c(-c3ccc(F)cc3)nn12.Cl [GW461487],15
20,c1ccc(Oc2ccc(Nc3ccnc4ccc(-c5ccccn5)cc34)cc2)cc1 [GW407034],10
21,O=C(Nc1ccccc1)c1cccc(Oc2ccc3nccn3n2)c1,9
22,Cc1ccc2c(-c3ccnc(Nc4ccc(C(F)(F)F)cc4)n3)cnn2n1 [GW819776],21
23,CC(C)c1nc(-c2cccc(NS(=O)(=O)c3ccccc3)c2)c(-c2ccnc(Nc3ccc4c(c3)CN(C)CC4)n2)s1 [GSK1649598],88
24,CN(c1ccccc1CNc1nc(Nc2ccc3c(c2)CC(=O)N3)ncc1C(F)(F)F)S(C)(=O)=O,94.8
25,CCn1c(-c2nonc2N)nc2cncc(Br)c21 [SB-738004],0
